According to the supplement of paper PMC10849652:
About 7,900 targets were measured; listed, in parts, are those with a hit and a random draw of the rest. About 0.6% of all pairs of compound and target were hits. Unmarked numbers belong to inactive results.

Tests used:
Assay in all cases: log2 fold change, soluble protein after heating vs DMSO (PISA); higher = thermal stabilisation; K562 cells, 10 uM, 30 min; active = over 0.2 and 3.5 SD of the protein, either way, in both replicates (recomputed)
[1] = compound: CS(=O)(=O)c1ccc(-c2cnc(N)c(C(=O)Nc3ccccc3)n2)cc1
How it was run: (§1)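 Quantification of soluble protein used TMTpro 16plex LC-MS/MS, with channel sums equalised. Samples were the supernatant after 21,000xg for 90 min of pooled aliquots from K562 cells (2×10^6 cells/mL) treated with 10 μM compound for 30 min, heated for 3 min over 48°C-58°C, and extracted in PBS with 0.5% NP-40 at 4°C. Values, from duplicates, describe thermal stability against control samples on a log2 fold-change scale.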

[2] = compound: C[C@@H](Oc1cc(-c2cnn(C3CCNCC3)c2)cnc1N)c1c(Cl)ccc(F)c1Cl [crizotinib]
How it was run: as §1

[3] = compound: C[C@@H]1COCCN1C2=NC(=NC(=C2)C3(CC3)S(=O)(=O)C)C4=C5C=CNC5=CC=C4
How it was run: as §1

[4] = compound: C[C@H](C1=CC=C(C=C1)C(=O)NC2=C3C=CNC3=NC=C2)N
How it was run: as §1

[5] = compound: C[C@H](Nc1ncnc2nc[nH]c12)c1cc2cccc(Cl)c2c(=O)n1-c1ccccc1 [duvelisib]
How it was run: as §1

[6] = compound: Cc1cc(Nc2cc(CN3CCOCC3)c3nc(C)c(Cc4ccc(Cl)cc4F)n3n2)n[nH]1 [gandotinib]
How it was run: as §1

[7] = compound: Cc1cc(Nc2cc(N3CCN(C)CC3)nc(Sc3ccc(NC(=O)C4CC4)cc3)n2)n[nH]1 [tozasertib]
How it was run: as §1

[8] = compound: Cc1cc(SCc2sc(-c3ccc(C(F)(F)F)cc3)nc2C)ccc1OCC(=O)O
How it was run: as §1

[9] = compound: Cc1ccc(-n2nc(C(C)(C)C)cc2NC(=O)Nc2ccc(OCCN3CCOCC3)c3ccccc23)cc1 [doramapimod]
How it was run: as §1

[10] = compound: Cc1ccc(C(=O)N(CCCN)[C@@H](c2nc3cc(Cl)ccc3c(=O)n2Cc2ccccc2)C(C)C)cc1 [ispinesib]
How it was run: as §1

Chain of UniProt Q9Y5X1 (Q9Y5X1 whole entry, looked up): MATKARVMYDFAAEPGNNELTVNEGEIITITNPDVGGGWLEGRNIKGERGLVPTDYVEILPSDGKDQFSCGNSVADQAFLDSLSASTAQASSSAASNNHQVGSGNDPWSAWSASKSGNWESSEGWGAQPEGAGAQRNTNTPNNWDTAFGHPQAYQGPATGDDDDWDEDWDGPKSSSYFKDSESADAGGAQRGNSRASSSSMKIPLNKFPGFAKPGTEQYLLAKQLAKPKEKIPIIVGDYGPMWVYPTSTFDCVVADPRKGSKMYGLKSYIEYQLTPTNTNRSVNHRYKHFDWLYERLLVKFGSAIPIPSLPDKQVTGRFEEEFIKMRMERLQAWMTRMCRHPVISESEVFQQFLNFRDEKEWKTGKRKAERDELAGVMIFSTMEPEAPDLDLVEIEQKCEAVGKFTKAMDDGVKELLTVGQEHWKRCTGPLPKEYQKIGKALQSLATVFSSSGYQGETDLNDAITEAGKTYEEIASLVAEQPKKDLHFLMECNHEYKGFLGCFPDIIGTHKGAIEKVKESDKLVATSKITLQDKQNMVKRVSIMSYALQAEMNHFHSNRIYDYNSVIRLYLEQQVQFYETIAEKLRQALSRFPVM
Chain of UniProt Q16842 (Q16842 whole entry, looked up): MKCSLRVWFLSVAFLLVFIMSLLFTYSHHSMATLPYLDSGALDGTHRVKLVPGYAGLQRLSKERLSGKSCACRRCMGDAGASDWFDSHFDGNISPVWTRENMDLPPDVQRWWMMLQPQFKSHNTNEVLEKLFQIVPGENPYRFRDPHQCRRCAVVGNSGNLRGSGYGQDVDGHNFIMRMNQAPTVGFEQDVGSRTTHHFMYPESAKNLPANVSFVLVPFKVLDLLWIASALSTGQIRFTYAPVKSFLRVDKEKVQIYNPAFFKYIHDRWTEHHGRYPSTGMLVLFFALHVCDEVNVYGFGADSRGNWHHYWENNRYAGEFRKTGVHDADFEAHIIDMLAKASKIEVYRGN
Chain of UniProt Q96DI7 (Q96DI7 whole entry, looked up): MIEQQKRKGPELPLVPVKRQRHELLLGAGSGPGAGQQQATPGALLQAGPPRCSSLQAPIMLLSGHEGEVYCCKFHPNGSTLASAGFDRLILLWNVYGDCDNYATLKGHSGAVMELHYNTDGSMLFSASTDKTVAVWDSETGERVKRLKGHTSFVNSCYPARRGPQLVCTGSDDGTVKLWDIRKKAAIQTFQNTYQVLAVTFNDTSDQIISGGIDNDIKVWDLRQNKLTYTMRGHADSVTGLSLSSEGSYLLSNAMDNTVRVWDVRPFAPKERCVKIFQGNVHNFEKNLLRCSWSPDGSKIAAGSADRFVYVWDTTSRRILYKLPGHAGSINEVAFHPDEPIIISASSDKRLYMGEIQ
Chain of UniProt Q13428 (Q13428 whole entry, looked up): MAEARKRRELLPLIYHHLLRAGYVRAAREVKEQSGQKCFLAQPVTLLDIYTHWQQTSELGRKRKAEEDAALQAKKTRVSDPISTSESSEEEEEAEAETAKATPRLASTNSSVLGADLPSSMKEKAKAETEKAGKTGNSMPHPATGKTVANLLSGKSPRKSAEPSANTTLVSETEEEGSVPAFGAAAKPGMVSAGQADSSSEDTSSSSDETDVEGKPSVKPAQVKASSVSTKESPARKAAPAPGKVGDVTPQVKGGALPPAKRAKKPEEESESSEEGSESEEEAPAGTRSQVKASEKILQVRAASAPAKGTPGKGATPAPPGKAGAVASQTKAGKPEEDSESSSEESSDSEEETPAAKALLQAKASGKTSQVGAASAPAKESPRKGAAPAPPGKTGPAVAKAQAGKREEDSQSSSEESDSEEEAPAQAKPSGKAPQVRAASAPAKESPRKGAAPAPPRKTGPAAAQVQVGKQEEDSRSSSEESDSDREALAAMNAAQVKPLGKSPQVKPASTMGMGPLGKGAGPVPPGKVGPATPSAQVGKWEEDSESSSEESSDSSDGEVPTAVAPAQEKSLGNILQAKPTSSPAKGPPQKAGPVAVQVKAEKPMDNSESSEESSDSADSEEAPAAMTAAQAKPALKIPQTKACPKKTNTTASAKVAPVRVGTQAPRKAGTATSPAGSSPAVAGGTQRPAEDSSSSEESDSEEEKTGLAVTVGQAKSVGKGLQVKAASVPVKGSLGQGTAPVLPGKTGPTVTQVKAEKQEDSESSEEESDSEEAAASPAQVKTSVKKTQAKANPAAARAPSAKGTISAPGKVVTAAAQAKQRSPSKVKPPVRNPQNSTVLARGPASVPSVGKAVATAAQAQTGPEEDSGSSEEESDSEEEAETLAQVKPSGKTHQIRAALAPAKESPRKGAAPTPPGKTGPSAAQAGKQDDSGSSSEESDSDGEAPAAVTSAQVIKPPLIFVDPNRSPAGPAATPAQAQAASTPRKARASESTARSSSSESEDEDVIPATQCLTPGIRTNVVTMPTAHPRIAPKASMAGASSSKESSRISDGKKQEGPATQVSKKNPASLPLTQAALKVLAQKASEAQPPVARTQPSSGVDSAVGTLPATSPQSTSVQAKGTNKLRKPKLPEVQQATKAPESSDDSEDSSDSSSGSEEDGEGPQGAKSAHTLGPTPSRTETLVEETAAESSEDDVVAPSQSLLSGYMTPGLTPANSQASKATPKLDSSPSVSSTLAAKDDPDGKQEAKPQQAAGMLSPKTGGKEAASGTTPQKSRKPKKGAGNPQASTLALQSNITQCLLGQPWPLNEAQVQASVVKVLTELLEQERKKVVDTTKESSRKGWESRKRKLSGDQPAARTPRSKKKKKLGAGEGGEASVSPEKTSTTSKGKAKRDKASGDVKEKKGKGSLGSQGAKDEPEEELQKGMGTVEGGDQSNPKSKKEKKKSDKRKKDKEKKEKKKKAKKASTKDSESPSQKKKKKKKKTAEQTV
Chain of UniProt O43815 (O43815 whole entry, looked up): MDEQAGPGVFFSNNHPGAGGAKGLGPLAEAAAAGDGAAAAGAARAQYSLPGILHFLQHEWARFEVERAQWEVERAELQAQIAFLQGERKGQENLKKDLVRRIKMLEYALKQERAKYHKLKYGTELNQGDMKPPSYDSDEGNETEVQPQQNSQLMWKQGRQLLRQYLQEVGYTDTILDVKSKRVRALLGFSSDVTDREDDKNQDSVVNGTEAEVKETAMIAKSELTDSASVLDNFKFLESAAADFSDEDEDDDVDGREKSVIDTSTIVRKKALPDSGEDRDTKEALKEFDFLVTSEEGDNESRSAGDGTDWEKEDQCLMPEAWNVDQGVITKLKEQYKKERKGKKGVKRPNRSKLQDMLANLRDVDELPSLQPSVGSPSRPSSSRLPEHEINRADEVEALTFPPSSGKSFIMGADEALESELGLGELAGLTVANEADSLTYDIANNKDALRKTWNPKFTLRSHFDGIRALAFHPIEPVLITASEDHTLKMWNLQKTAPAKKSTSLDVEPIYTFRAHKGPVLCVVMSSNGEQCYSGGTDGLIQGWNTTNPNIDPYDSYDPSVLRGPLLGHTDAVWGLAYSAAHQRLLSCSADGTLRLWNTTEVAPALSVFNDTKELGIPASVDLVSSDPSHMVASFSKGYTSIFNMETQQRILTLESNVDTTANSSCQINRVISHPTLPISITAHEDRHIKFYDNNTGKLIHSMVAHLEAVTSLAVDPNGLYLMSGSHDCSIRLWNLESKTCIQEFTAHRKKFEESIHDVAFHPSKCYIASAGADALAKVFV
Chain of UniProt O75494 (O75494 whole entry, looked up): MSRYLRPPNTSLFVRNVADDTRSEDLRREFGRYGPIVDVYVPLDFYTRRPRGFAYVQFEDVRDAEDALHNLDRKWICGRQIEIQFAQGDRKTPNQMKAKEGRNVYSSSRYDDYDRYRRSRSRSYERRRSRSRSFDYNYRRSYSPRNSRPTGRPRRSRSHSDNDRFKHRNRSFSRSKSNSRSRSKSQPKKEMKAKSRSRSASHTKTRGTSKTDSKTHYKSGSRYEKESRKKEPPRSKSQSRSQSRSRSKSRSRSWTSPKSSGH
Chain of UniProt Q5M775 (Q5M775 whole entry, looked up): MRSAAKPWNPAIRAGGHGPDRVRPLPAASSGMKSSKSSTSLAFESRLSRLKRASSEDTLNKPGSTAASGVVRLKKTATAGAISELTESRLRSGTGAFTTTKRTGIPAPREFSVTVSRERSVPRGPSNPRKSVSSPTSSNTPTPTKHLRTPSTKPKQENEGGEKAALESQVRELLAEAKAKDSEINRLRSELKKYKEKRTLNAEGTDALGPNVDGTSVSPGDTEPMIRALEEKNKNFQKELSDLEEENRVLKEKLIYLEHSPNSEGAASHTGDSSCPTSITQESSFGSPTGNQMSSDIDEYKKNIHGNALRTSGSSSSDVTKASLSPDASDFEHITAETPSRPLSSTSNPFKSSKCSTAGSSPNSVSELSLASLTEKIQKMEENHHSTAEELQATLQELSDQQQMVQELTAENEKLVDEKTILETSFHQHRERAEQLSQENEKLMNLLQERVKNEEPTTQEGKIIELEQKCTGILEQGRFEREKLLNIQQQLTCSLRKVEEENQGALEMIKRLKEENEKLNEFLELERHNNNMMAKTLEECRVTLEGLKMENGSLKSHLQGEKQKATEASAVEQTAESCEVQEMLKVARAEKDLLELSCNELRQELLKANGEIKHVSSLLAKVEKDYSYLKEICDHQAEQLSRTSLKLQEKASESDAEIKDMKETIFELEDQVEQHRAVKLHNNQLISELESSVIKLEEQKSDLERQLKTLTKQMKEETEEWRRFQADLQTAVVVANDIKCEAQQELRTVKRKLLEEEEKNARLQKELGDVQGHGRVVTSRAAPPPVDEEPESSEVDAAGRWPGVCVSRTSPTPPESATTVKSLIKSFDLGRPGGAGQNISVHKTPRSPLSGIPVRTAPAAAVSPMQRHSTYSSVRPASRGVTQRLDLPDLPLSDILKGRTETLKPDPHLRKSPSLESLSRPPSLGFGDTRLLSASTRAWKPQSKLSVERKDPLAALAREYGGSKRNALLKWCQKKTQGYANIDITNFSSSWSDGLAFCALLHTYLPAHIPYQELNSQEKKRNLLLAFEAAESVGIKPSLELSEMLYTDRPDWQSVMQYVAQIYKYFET

Row | Target | log2 fold change [1] | log2 fold change [2] | log2 fold change [3] | log2 fold change [4] | log2 fold change [5] | log2 fold change [6] | log2 fold change [7] | log2 fold change [8] | log2 fold change [9] | log2 fold change [10]
1 | SLC25A39 (UniProt Q9BZJ4) | -0.029 | -0.025 | 0.14 | -0.165 | 0.044 | 0.075 | 0.269 | -0.08 | -0.079 | -0.523
2 | SNX9 (UniProt Q9Y5X1) | 0.013 | -0.077 | -0.009 | 0.003 | -0.039 | -0.054 | -0.015 | 0.115 | -0.009 | -0.074
3 | SYMPK (UniProt Q92797) | -0.031 | -0.189 | 0.046 | -0.026 | 0.077 | -0.155 | 0.054 | 0.235 | -0.09 | -0.023
4 | SRPRB (UniProt Q9Y5M8) | -0.006 | 0.01 | 0.059 | -0.042 | 0.012 | 0.055 | -0.017 | 0.083 | -0.026 | 0.055
5 | THYN1 (UniProt Q9P016) | -0.015 | 0.061 | 0.001 | 0.011 | 0.071 | 0.021 | -0.024 | 0.087 | -0.036 | -0.002
6 | SNUPN (UniProt O95149) | 0.019 | -0.187 | 0.045 | -0.007 | -0.001 | -0.074 | 0.017 | -0.014 | -0.007 | 0.029
7 | TM9SF4 (UniProt Q92544) | -0.029 | -0.141 | 0.036 | 0.04 | -0.015 | -0.189 | 0.006 | 0.044 | 0.034 | -0.143
8 | STRN (UniProt O43815) | 0.016 | 0.068 | -0.004 | -0.125 | 0.046 | -0.048 | 0.048 | 0.076 | -0.018 | 0.198
9 | STARD7 (UniProt Q9NQZ5) | 0.023 | -0.051 | 0.045 | -0.114 | 0.034 | -0.168 | -0.024 | 0.023 | 0.021 | -0.01
10 | SPART (UniProt Q8N0X7) | 0.006 | -0.107 | 0.056 | 0.101 | 0.053 | -0.088 | 0.044 | 0.055 | 0.014 | -0.001
11 | STK26 (UniProt Q9P289) | -0.019 | -0.308 (active) | 0.123 | 0.049 | -0.01 | -0.061 | -0.11 | -0.01 | -0.034 | -0.146
12 | SNRNP40 (UniProt Q96DI7) | 0.033 | 0.116 | 0.14 | 0.023 | -0.015 | 0.22 | 0.019 | -0.059 | 0.071 | 0.077
13 | SQSTM1 (UniProt Q13501) | 0.1 | -0.149 | -0.059 | 0.042 | 0 | 0.168 | 0.044 | -0.027 | 0.008 | -0.019
14 | TCOF1 isoform 4 (UniProt Q13428) | -0.008 | -0.053 | 0.021 | -0.016 | -0.029 | 0.042 | 0.002 | -0.047 | 0.013 | -0.01
15 | TFAM (UniProt Q00059) | -0.071 | 0.058 | -0.153 | 0.117 | -0.04 | 0.176 | 0.036 | -0.034 | 0.022 | -0.117
16 | SLC27A4 (UniProt Q6P1M0) | -0.008 | 0.069 | 0.059 | -0.015 | 0.082 | 0.122 | 0.001 | 0.123 | 0 | -0.103
17 | SRSF10 (UniProt O75494) | -0.176 | 0.153 | -0.539 | 0.259 | -0.139 | 0.183 | 0.095 | 0.036 | 0.222 | -0.172
18 | SPECC1 (UniProt Q5M775) | -0.104 | -0.085 | -0.02 | 0.045 | 0.014 | -0.18 | 0.007 | -0.036 | 0.137 | -0.079
19 | TK1 (UniProt P04183) | -0.046 | 0.011 | -0.008 | -0.097 | 0.004 | -0.055 | -0.032 | -0.03 | -0.013 | 0.017
20 | TBC1D9B (UniProt Q66K14) | 0.041 | -0.084 | 0.016 | 0.008 | 0.01 | 0.024 | 0.055 | 0.072 | 0.007 | -0.127
21 | SMAD2 (UniProt Q15796) | 0.132 | 0.255 | -0.015 | 0.012 | 0.038 | 0.045 | 0.086 | 0.071 | -0.04 | -0.019
22 | SPG11 (UniProt Q96JI7) | 0 | 0.058 | -0.282 | 0.619 | -0.397 | 0.173 | -0.255 | 0 | -0.01 | -0.328
23 | SLC25A4 (UniProt P12235) | 0.004 | 0.112 | 0.093 | 0.01 | 0.012 | -0.004 | -0.072 | -0.034 | -0.053 | 0.028
24 | SRI (UniProt P30626) | -0.061 | 0.082 | 0.159 | -0.139 | 0.212 | -0.03 | 0.106 | 0.066 | -0.032 | 0.353 (active)
25 | SRFBP1 (UniProt Q8NEF9) | -0.053 | -0.029 | -0.21 | 0.061 | -0.039 | 0.083 | 0.055 | -0.028 | 0.007 | -0.055
26 | SMAD9 (UniProt O15198) | 0.016 | 0.019 | 0.068 | 0.037 | 0.014 | -0.197 | -0.069 | 0.074 | -0.013 | -0.169
27 | STEAP3 isoform 2 (UniProt Q658P3) | 0.065 | -0.003 | 0.022 | -0.013 | 0.054 | -0.032 | -0.006 | 0.012 | 0.003 | -0.159
28 | TARBP1 (UniProt Q13395) | 0.076 | 0.016 | 0.028 | -0.074 | -0.046 | -0.075 | -0.018 | 0.038 | -0.004 | 0.026
29 | ST3GAL2 (UniProt Q16842) | 0.096 | -0.288 | -0.017 | 0.006 | 0.035 | 0.127 | 0.024 | 0.033 | 0 | -0.096
30 | SUCLA2 (UniProt Q9P2R7) | 0.034 | 0.001 | 0.087 | -0.011 | 0.04 | -0.058 | -0.043 | 0.012 | 0.003 | -0.064
